Among all 2,400 compounds or so, about 1,400 (58%) were called active.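 How the source made its calls: active means inhibition of 30% or more at any tested dose; inconclusive means primary hits over the limit that were never retested; inactive means the rest.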 The set was probably picked from earlier hits. The list shows a part of the results.

Usually IC50 stands for the midpoint of a concentration-inhibition curve. As a reminder, the inhibition is the drop in the measured response relative to a control, in per cent.

The nature of the test: coupled detection enzyme interference, dose response, artefact control for MgcRacGAP inhibitor project, biochemical, coupled enzyme counter-screen (AID 624351).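 Further: signal is the ADP detection kit reading of free GDP without any GAP enzyme.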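 On inhibition: 0% = median positive control wells and 100% = median negative control wells.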 The settings on record: ADP Hunter coupled enzyme counter-screen, fluorescence, no MgcRacGAP; series mostly up to 80 µM.
On to `Cn1cccc1/C=C1\SC(=Nc2ccc(O)cc2)NC1=O`, for which the IC50 was 62.7 µM (active). On to `COc1ccc(NCCC(O)c2ccc(Cl)cc2)cc1` (stereo not drawn), for which the IC50 is 28 µM (active). As for `Cn1c(=O)c2c([nH]c(=S)n2CCCc2ccccc2)n(C)c1=O`, the IC50 was 11.4 µM (active). `O=[N+]([O-])/C=C/c1cc2ccccc2[nH]1`: the IC50 entry was “inactive”. For the molecule `O=c1c2ccccc2sn1-c1cccc(Cl)c1`, the IC50 entry was “inactive”. For the molecule `Oc1ccc(/C=N/NC(=S)NCCN2CCOCC2)c(O)c1`, the IC50 was 20.9 µM (active). On the same count and under the same terms, the value for `O=[N+]([O-])c1cccc(SSc2cccc([N+](=O)[O-])c2)c1` was “inactive”; that for `O=C1/C(=C\c2ccco2)CCC/C1=C\c1ccco1` was “inactive”. For `O=C(N/N=C/c1ccc(O)cc1)c1csc2ccccc12`, the concentration for half-maximal inhibition (IC50) was 43.1 µM (active). Consider `COc1cc(C=C2C(=O)c3ccccc3C2=O)cc(OC)c1OC`, for which the IC50 entry was “inactive”.

Regarding `CCOc1cc(/C=C2\C(=O)N(Cc3ccco3)C(C)=C2C(=O)OC)ccc1O`, the IC50 is 68.7 µM (active). Take `C=CCn1c(SCC(=O)c2ccc(O)c(O)c2)nnc1-c1cccc(OC)c1`: the IC50 was 68 µM (active).

Regarding `Cc1c(NC(=O)CNCc2ccc3c(c2)OCO3)c(=O)n(-c2ccccc2)n1C`, the IC50 result is “inactive”.

With `Oc1ccc(NC(=S)Nc2ccc(O)cc2)cc1`, the IC50 is 46.5 µM (active). Consider `CCOC(=O)C1(C)C=C(Nc2ccc(O)cc2)C(=O)N1c1ccc(O)cc1` (stereo not drawn), for which the IC50 was 19.6 µM (active).

On to `CCCCN(C)C(=O)C1CCN(Cc2ccc(OCc3ccccc3)cc2)CC1`, for which the IC50 entry was “inactive”. `CCC(C)N1CCN(C(=O)c2cccs2)CC1` (stereo not drawn): the IC50 entry is “inactive”. With `O=C1CCCCCN1Sc1ccccc1`, the IC50 entry was “inactive”. `CN(C)CCCN1c2ccc(O)cc2Sc2ccc(Cl)cc21`: the IC50 was 13.1 µM (active).

For `O=C(CSc1ccc2ccccc2c1)N1CCN(c2ccc(O)cc2)CC1`, the IC50 was 46.5 µM (active). The same measure, in the same setting: next, `CCN(CC)c1ccc(CN2CCC(C(=O)NCc3ccc(C)cc3)CC2)cc1`: “inactive”; `O=[N+]([O-])c1ccc(N/N=C/c2ccc[nH]2)cc1`: 41.1 µM (active); `CC(/C=C/c1ccc(O)cc1)=N/O`: 11.8 µM (active). Consider `OCCN1CCN(Cc2ccc3ccccc3c2)CC1`, for which the IC50 entry is “inactive”.

As for `Cc1cc(-c2ccccc2)nc(N/N=C/c2ccc(N(C)C)cc2)n1`, the IC50 is 80 µM (active). As for `Cc1ccc(N2C(S)=C(C#N)C(=O)NC23CCCCC3)cc1`, the IC50 entry is “inactive”. Take `Cn1c(=O)[nH]c(=O)c2c1[nH]c(=S)n2Cc1ccc(Cl)cc1`: the 50% inhibitory concentration (IC50) was 22.2 µM (active). Take `Cc1ccc2c(C)nc(/N=C(\N)NC(=O)N3c4ccccc4Sc4ccccc43)nc2c1`: the IC50 entry is “inactive”. Take `COc1ccccc1CNCC(=O)NCc1ccc(C)cc1`: the IC50 result is “inactive”. Take `CCOC(=O)c1sc2nc(CSc3ccccc3)nc(N3CCCN(C)CC3)c2c1C`: the IC50 result is “inactive”. As for `c1cc2c(cc1CN1CCN(C3CCCCCC3)CC1)OCO2`, the IC50 entry was “inactive”. For the molecule `Oc1ccc(C2=Nn3c(nnc3-c3ccco3)SC2)cc1O`, the IC50 is 14.2 µM (active). As to `COc1ccccc1/C=C(/C(=O)OCC(=O)Nc1ccc(N(C)C)cc1)c1ccccc1`, the IC50 was 66.3 µM (active). For `COc1cc(/C=C2\SC(N)=NC2=O)ccc1O`, the IC50 is 16.4 µM (active). Regarding `CCCN(CCC)CCCNC(=S)Nc1ccc2nc(N3CCCC3)cc(C)c2c1`, the IC50 result is “inactive”. Take `CCOC(=O)/C(C#N)=C\c1c(OCC)n(CC)c2ccccc12`: the IC50 entry is “inactive”.

`CCOC(=O)N/N=C/c1ccc(N(CC)CC)cc1O`: the IC50 is 81.2 µM (active). Take `Cc1cc(C)c(S(=O)(=O)Nc2ccc(O)cc2)c(C)c1`: the IC50 is 68.4 µM (active). Consider `CCS(=O)(=O)C1=NN2C(=N)/C(=C\c3ccc(SCc4ccco4)o3)C(=O)N=C2S1`, for which the IC50 entry is “inactive”. Same read-out and setting: the value for `O=C(COc1ccc(Nc2ccccc2)cc1)OCC(=O)N1CCCCC1` was 75.6 µM (active). Turning to `COc1cc(/C=C2\SC(=S)N(NC(=O)c3ccc(O)cc3)C2=O)ccc1O`, the IC50 was 79.5 µM (active).

Consider `COc1cc(/C=N\Nc2cc(=O)n(C)c(=O)n2C)ccc1O`, for which the IC50 was 36 µM (active).

Take `COc1cc(/C=N/n2cnnc2)ccc1OC(=O)c1cccnc1`: the IC50 result is “inactive”. Take `COc1cc2c(cc1OC)C(/C=C/c1ccco1)=NCC2`: the IC50 result is “inactive”.

Consider `OC(CON=C1c2ccccc2-c2ccccc21)CN1CCNCC1` (stereo not drawn), for which the IC50 result was “inactive”. Regarding `CCOC(=O)c1[nH]c2ccccc2c1NC(=S)Nc1ccccc1`, the IC50 is 45.1 µM (active). As for `CC1OC(CC(=O)O)CC2=C1C(=O)c1c(O)cccc1C2=O` (stereo not drawn), the IC50 result is “inactive”. The same measure, in the same setting: next, `CCOc1cc(/C=N/Nc2ncnc(Cl)c2N)ccc1O`: 30.7 µM (active); `CC(OC(=O)CCN=C1NS(=O)(=O)c2ccccc21)C(=O)Nc1ccc(N(C)C)cc1` (stereo not drawn): 50.9 µM (active). Regarding `CCCN1C(=O)/C(=C/c2cc(C)n(C)c2C)SC1=Nc1ccc(OCC)cc1`, the IC50 entry is “inactive”.

Take `CCCCN(CCCC)CCNC(=O)CSCc1ccc(C)cc1`: the IC50 result is “inactive”. In the case of `CCOc1cc(/C=N/NC(=O)c2ccc(=O)n(C)c2)ccc1O`, the IC50 was 60.4 µM (active). For the molecule `Oc1ccc(NC(=S)N=Nc2c(O)[nH]c3ccccc23)cc1`, the IC50 was 27.5 µM (active). In the case of `CN1CCN(CCCN2c3ccccc3Sc3ccc(Cl)cc32)CC1`, the IC50 was 83.1 µM (active). For the molecule `COc1ccccc1/C=C1/C(=O)N(c2ccccc2)N=C1C`, the IC50 entry was “inactive”. In the case of `ON=C1c2ccccc2-c2ccc(O)cc21`, the IC50 was 36.5 µM (active). On to `CCOc1cc(/C=C2\C(=O)ON=C2c2ccccc2)cc(Br)c1O`, for which the IC50 entry was “inactive”. For `COc1ccc(C(=O)/C=C(\C)Nc2ccc(NC(C)=O)cc2)cc1`, the IC50 result was “inactive”.

With `COc1ccc(CNCc2cccc(OC)c2OC)cc1Br`, the IC50 entry is “inactive”.

Regarding `O=C(CNC1CC1)Nc1cc(C(F)(F)F)ccc1Cl`, the IC50 result is “inactive”. Same read-out and setting: the value for `COc1ccccc1COCC(O)CNCC1(N2CCCCC2)CCCCC1` (stereo not drawn) was “inactive”.

Turning to `Cc1cc(NS(=O)(=O)c2ccc(Nc3nc(-c4ccc(O)cc4)cs3)cc2)no1`, the IC50 is 30.2 µM (active).

With `Cc1[nH]n(-c2cccc(Cl)c2)c(=O)c1-c1ccc(Cl)cc1`, the IC50 is 77.2 µM (active). On the same count and under the same terms, the value for `Cc1[nH]c2ccccc2c1/C=N\NC(=O)CNc1ccc2c(c1)OCO2` was “inactive”.

As for `CCN1CCN(CCCCOc2ccccc2F)CC1`, the IC50 entry is “inactive”. Still for that read-out and setting: next, `CCOC(=O)C1=C(C)Nc2ccc(C)cc2S1`: 79 µM (active); `Clc1ccccc1-c1nc(/C=N/N2CCOCC2)c2ccccn12`: 44 µM (active); `COc1ccc2nc3cc(Cl)ccc3c(Nc3ccc(O)c(CN4CCN(C)CC4)c3)c2c1`: 82 µM (active). On to `Cc1ccc(S(=O)(=O)Nc2ccc(N(C)C)cc2)cc1`, for which the IC50 was 31.3 µM (active). Regarding `C=CCN(CC=C)C(=O)C1CCN(Cc2ccc(OCc3ccccc3)cc2)CC1`, the IC50 result was “inactive”. Still for that read-out and setting: the value for `O=C1CC(c2ccccc2)CC(O)=C1C=Nc1ccc(O)cc1` (stereo not drawn) was 28.9 µM (active). For `O=S(=O)(c1ccc2ccccc2c1)N1CCN(C2CCN(Cc3ccccc3)CC2)CC1`, the IC50 result was “inactive”. Turning to `Cc1cc(C)c(OCCCCN2CCC(C)CC2)c(Br)c1`, the IC50 result is “inactive”. Turning to `CCOc1cc(/C=N/NC(=O)c2c(-c3ccccc3)noc2C)ccc1O`, the IC50 is 60.4 µM (active).

As for `COc1cccc(/C=C2\C(=O)C(=O)c3ccccc32)c1`, the IC50 result was “inactive”. For `COC(C(=O)N/N=C(\C)CC(=O)Nc1ccc(N(C)C)cc1)c1ccccc1` (stereo not drawn), the IC50 was 47.7 µM (active). `C#CCOc1ccccc1CNC1CCN(Cc2ccccc2)CC1`: the IC50 entry was “inactive”. On to `Cc1ccc(CN2CCN(C(=O)CC(C)C)CC2)cc1`, for which the IC50 result was “inactive”.

Turning to `O=C(Nc1ccc(O)cc1)c1cc2n(n1)C(C(F)(F)F)CC(c1ccco1)N2` (stereo not drawn), the IC50 was 28.7 µM (active). For `COc1ccc2[nH]c3c(=O)n(CCCCC(=O)N4CCC(C(N)=O)CC4)c(=S)[nH]c3c2c1`, the IC50 was 53.3 µM (active). `CCCCN(CC)CCNC(=O)c1cc2c(-c3ccc(Cl)cc3)nn(C)c2s1`: the IC50 entry was “inactive”. With `Oc1ccc(/C=N/NC(=S)Nc2cccnc2)c(O)c1`, the IC50 was 37.9 µM (active). On to `CCN=c1scc(C)n1/N=C/c1cc(Br)c(O)c(OC)c1`, for which the IC50 was 28.7 µM (active).

As for `O=C1NC(=NCc2ccccc2)S/C1=C/c1ccc(O)cc1`, the IC50 was 20.1 µM (active). In the case of `Cn1c(=O)c2ccccc2n2c(=S)[nH]nc12`, the IC50 was 13.2 µM (active). As to `COc1cc(/C=N/N=C2\CC3CCC2(C)C3(C)C)ccc1O` (stereo not drawn), the IC50 is 45.7 µM (active). For the molecule `N#Cc1c(Nc2ccc(Cl)cc2)s[nH]c1=O`, the IC50 entry is “inactive”.

In the case of `COc1cc(Br)c(CNc2cc(C)ccc2C)cc1OC`, the IC50 result is “inactive”. Take `COc1ccc(CNc2ccc(N3CCN(C(C)=O)CC3)cc2)cc1OC`: the IC50 is 15.1 µM (active). Turning to `O=C(Nc1ccc(Nc2ccccc2)cc1)C1CC1`, the IC50 was 55.9 µM (active). As to `CCC1=NN2C(=N)/C(=C\c3ccc(SCc4ccco4)o3)C(=O)N=C2S1`, the IC50 entry was “inactive”. Take `C[C@H]1CCC/C=C/[C@@H]2C[C@H](O)C[C@H]2[C@H](O)[C@H](S(=O)c2ccc(O)cc2)CC(=O)O1` (stereo partly drawn): the IC50 result was “inactive”. In the case of `Cc1ccc(/C=[N+](\[O-])c2ccc(N(C)C)cc2)c2nsnc12`, the IC50 was 16.1 µM (active).

As for `COc1cc(C2NC(=O)C(C#N)=C(S)N2c2ccc(C)cc2)ccc1OC(C)C` (stereo not drawn), the IC50 result is “inactive”.

Consider `CCN(CC)CCCNc1ccc2ncn3c4ccc(O)cc4c(=O)c1c23`, for which the IC50 result was “inactive”.

Consider `Cc1ccc(C)n1/N=C1/NC(=O)CS1`, for which the inhibition was -5.01% [at 10 µM] (inactive). As for `O=C(O)c1cc(N2C(=O)C=CC2=O)cc(N2C(=O)C=CC2=O)c1`, the IC50 result was “inactive”. On the same count and under the same terms, next, `CCc1ccccc1NC(=S)NCC1CCN(c2ccc(OC)cc2)C1` (stereo not drawn): 65.3 µM (active); `COc1cc(/C(C)=N\NC(=O)CSc2nc3ccccc3n2C)ccc1O`: 39.3 µM (active). Turning to `COc1cc(/C=C2/SC(=S)N(c3c(C)n(C)n(-c4ccccc4)c3=O)C2=O)ccc1O`, the IC50 was 48.2 µM (active).

For `COc1cc(/C=C2\SC(N3CCC(C)CC3)=NC2=O)ccc1O`, the IC50 was 19.1 µM (active). Same read-out and setting: the value for `COc1cc(/C=N/NC(=O)NC23CC4CC(CC(C4)C2)C3)ccc1O` was 56.2 µM (active); that for `O=C(COC(=O)c1c2c(nc3ccccc13)/C(=C/c1ccco1)CC2)NC1CCCC1` was “inactive”. On to `COc1ccc(-c2ncc3ccccn23)cc1OC`, for which the IC50 entry was “inactive”. The same measure, in the same setting: next, `CNC(=S)Nc1ccc(Nc2ccccc2)cc1`: 71.8 µM (active); `CCn1c(=O)n(CC)c2cc(N3CCCC3)c(NC(=O)c3cccc(Cl)c3)cc21`: “inactive”; `OC(CNCC1COc2ccccc2O1)COCc1cccs1` (stereo not drawn): “inactive”. Same read-out and setting: next, `COc1ccc(NC2CCCN(C(=O)c3cccc(N4CCNC4=O)c3)C2)cc1` (stereo not drawn): 81.2 µM (active).

These data come from PubChem BioAssay AID624351 (Southern Research Specialized Biocontainment Screening …, 2012).
